Bioassay records as filed in PubChem.
Mtb FBA inh: Mtb fructose-bisphosphate aldolase inhibition; P9WQA3; purified M. tuberculosis FBA, fluorescence read-out; inhibition, % at 1 µM; hit rate 2.3% among 360,000; in the data active = inhibition above about 27%;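 also: 0% = vehicle and 100% = reference inhibitor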
Target sequence (P9WQA3 whole entry, looked up): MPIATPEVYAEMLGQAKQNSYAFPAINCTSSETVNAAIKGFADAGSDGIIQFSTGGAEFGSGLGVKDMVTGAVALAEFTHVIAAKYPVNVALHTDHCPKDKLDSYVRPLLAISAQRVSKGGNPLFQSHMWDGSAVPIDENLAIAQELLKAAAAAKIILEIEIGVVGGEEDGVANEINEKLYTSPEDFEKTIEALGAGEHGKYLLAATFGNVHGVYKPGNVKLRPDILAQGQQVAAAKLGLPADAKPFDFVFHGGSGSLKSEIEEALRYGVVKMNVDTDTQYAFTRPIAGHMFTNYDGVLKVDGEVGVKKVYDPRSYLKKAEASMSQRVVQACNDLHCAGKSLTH
Y pestis TopoI: inhibitors of Yersinia pestis topoisomerase I | activity, % at 10 µM | AID 504884 | Y. pestis Topo-I cleavage product accumulation, plate reader | hit rate 0.064% among 360,000; in the data active = activity above about 50%, passing the limit was not always enough
TcdB GH inh: blocks C. difficile toxin B glycohydrolase activity; P18177; TcdB glycohydrolase enzymatic assay, plate reader; inhibition, % at 9.99 µM; hit rate 0.24% among 350,000
PrPC TRFRET: reduces human prion protein on the cell surface. P04156. cell surface PrPC, TR-FRET read-out. inhibition, % at 13.8 µM. hit rate 0.43% among 370,000. AID 720596; in the data active = inhibition above about 24%; also: 0% = median of the test wells and 100% = reference compound wells
GDH-TPI counter-1: inhibits GDH-TPI coupling enzymes, artifact for Mtb FBA screen. GDH-TPI coupled enzyme counterscreen, NADH absorbance. inhibition, % at 4.8 µM. hit rate 1.2% among 360,000. AID 588335; in the data active = inhibition above about 30%;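 also: 0% = DMSO wells and 100% = wells lacking the enzyme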
Mtb FBA inh conf: confirmation of M. tuberculosis fructose-bisphosphate aldolase inhibitors | shares compounds with Mtb FBA inh | purified M. tuberculosis FBA, fluorescence read-out | inhibition, % at 1 µM | hit rate 78% among 5,600; in the data active = inhibition above about 27%;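 also: 0% = vehicle wells and 100% = reference inhibitor wells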
GDH-TPI counter-2: inhibits GDH-TPI coupling enzymes, flagging Mtb FBA hits; inhibition, % at 1 µM; AID 652141; hit rate 81% among 5,600; GDH-TPI coupled enzyme counterscreen, fluorescence; shares compounds with Mtb FBA inh
* = called active by the depositor; nt = no result given; + = active, no number. Shown are actives, neighbours in structure and some others; about 3.2% of the full set was active somewhere. Rule as the data show it, unless noted: active = inhibition above about 10%; inactive = the rest.

SMILES	Mtb FBA inh	Y pestis TopoI	TcdB GH inh	PrPC TRFRET	GDH-TPI counter-1	Mtb FBA inh conf	GDH-TPI counter-2
CCCCNC(=O)c1c(N)n(Cc2ccc3c(c2)OCO3)c2nc3ccccc3nc12	29.5*	9.8	1.8	-1.7	17.6	65.1*	55.5*
CN(C)c1ccc(/C=N\NC(=S)SCN2C(=O)C3CCC(C)(C2=O)C3(C)C)cc1 (configuration not stated)	-0.5	1.3	nt	4.7	24.6	nt	nt
N#C/C(=C\c1ccc(O)cc1)C(=O)NCc1ccccc1	0.5	3.5	0.4	5.7	21.9	nt	nt
CNC[C@H]1OCCCC[C@@H](C)Oc2ccc(NC(=O)CCCN(C)C)cc2C(=O)N([C@H](C)CO)C[C@@H]1C	nt	nt	-0.3	nt	nt	nt	nt
CC(=C/c1ccco1)/C=N/NC(=O)Cc1cccn1C	-1.3	7.0	0.1	0.7	24.5	nt	nt
O=C(C[C@@H]1C=C[C@@H](NS(=O)(=O)c2ccc(F)cc2)[C@@H](CO)O1)NC1CCCCC1	nt	nt	-0.4	nt	nt	nt	nt
Cn1c(=O)c2c(nc(CCc3ccccc3)n2C)n(C)c1=O	-2.2	12.2	2.4	-1.5	-4.4	nt	nt
COc1ccc(NC(=O)Nc2ccc3c(c2)[C@H]2C[C@@H](CC(=O)NCc4ccncc4)O[C@@H](CO)[C@H]2O3)cc1	nt	nt	-1.0	nt	nt	nt	nt
Cc1cccc(C)c1OCC(O)CN(Cc1ccccc1O)C1CCCCC1 (configuration not stated)	32.2*	12.0	-4.1	12.4	-1.3	44.4*	30.9*
Cn1c(SCC(=O)N2CCCC2)nnc1-c1ccc(S(=O)(=O)N2CCCC2)cc1	7.3	-1.7	nt	1.0	-7.1	nt	nt
O=C(O)c1ccc2c(=O)n3c(nc2c1)/C(=C/c1ccc(C(F)(F)F)cc1)CC3	27.8*	6.5	-0.3	-14.6	27.6	45.7*	33.5*
COc1cc(/C=N/c2oc(-c3ccccc3)cc2C#N)ccc1O	47.2*	-14.3	nt	-1.0	48.2*	+	+
C[C@H]1CN([C@@H](C)CO)C(=O)Cc2cc(NS(=O)(=O)c3ccccc3)ccc2O[C@@H]1CN(C)C(=O)NC1CCCCC1	nt	nt	-0.7	nt	nt	nt	nt
Cc1cc(C)nc(SCC(=O)c2cc3ccccc3oc2=O)n1	-2.5	-0.2	nt	-4.4	14.5	nt	nt
Cn1c(=O)c2nc3ccccc3nc2n(C)c1=O	11.3	-8.3	-0.7	-38.8	-3.8	nt	nt
COc1ccc(S(=O)(=O)N(C)C[C@H]2Oc3ccc(N(C)C)cc3CC(=O)N([C@@H](C)CO)C[C@@H]2C)cc1	nt	nt	-7.6	nt	nt	nt	nt
O=S(=O)(c1cccc(Cl)c1)N1CN(CC2CCCO2)c2nc3ccccc3nc21 (configuration not stated)	36.1*	9.1	0.8	3.4	21.4	187.6*	146.0*
CC(=O)c1cccc(OC(=O)C2=CC=CN3CCS(=O)(=O)N=C23)c1	43.9*	-2.7	-0.9	-1.6	11.8	146.5*	152.2*
O=S(=O)(Cc1ccccc1)Nc1ccccc1	-1.0	4.9	1.6	-0.5	5.1	nt	nt
CCOC(=O)c1sc2nc(C)cc(C)c2c1N	35.6*	-3.3	nt	-7.7	23.1	64.5*	56.4*
Cc1csc2ncc(C(=O)NCCc3ccccc3)c(=O)n12	51.7*	9.5	-0.4	-7.3	29.1	122.1*	103.7*
Cc1ccc[n+](CC(=O)Nc2cccc([N+](=O)[O-])c2)c1	2.2	3.3	1.9	-7.5	1.3	nt	nt
CCOc1ccc(-n2nc(C(=O)NCCOC)c3ccccc3c2=O)cc1	67.5*	2.1	nt	-7.2	5.8	+	191.1*
CC(C)=CCOc1ccc2ccc(=O)oc2c1	65.3*	4.3	0.7	7.0	7.8	59.5*	49.9*
COc1ccc(/C=N/Nc2ccc(C(=O)O)cc2)c(OC)c1OC	-0.2	2.5	-1.6	0.3	20.4	nt	nt
COc1ccc(NC(=O)C2CC2)cc1OC1CCCC1	73.5*	0.6	nt	nt	4.3	68.1*	53.9*
N#Cc1ccc(-c2ccc(OCC(=O)NCC(=O)Nc3ccc(F)c(F)c3F)cc2)cc1	30.0*	13.3	4.1	0.3	11.3	+	+
